Test results from PubChem BioAssay AID1745849 (National Center for Advancing Translational Sciences (NCATS), 2022).
Screen size: about 2,100 compounds; about 320 (15%) were called active. Roughly 52% stayed inconclusive and do not appear here. The call rests on the fitted dose curve; in most records, active means well fitted cell-killing curve with a large enough effect; inconclusive means small, poorly fitted or top-dose-only effect, or effect the other way; inactive means flat fitted curve, though single readings scatter. The list shows a part of the results. Entries that show only a call come without a potency.

Test: Viability Counterscreen for CMV-Luciferase Assay of Inhibitors of ATXN expression; further: nearly all actives have a fitted effect of over 55% in size
Conditions: HEK-293 CMV-luciferase cells viability, protease fluorescence, 24 h
Outline: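 Fluorescence from cleaved Gly-Phe-AFC (25 uM final, 30 min, ex 405/em 540 nm) reported viability, and the luciferase signal of the same CMV-reporter HEK-293 wells was read 5 min after SteadyGlo addition. Dosing lasted 24 hr.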
Potency means the concentration at half of the fitted maximal effect.

Compound | Potency
COc1ccc(CC(N)c2csc(Nc3ccc(C(=O)c4ccccc4)cc3)n2)cc1 (stereo not drawn) | inactive
O=S(=O)(c1ccc2nc(COc3ccc(Cl)cc3Cl)[nH]c2c1)N1CCOCC1 | inactive
COc1ccccc1/C=C1\SC(=S)N(CCC(=O)NC2=NCCS2)C1=O | inactive
O=C(NC(c1ccccc1)c1c(O)ccc2ccccc12)c1ccccc1Cl (stereo not drawn) | inactive
COc1cc(-c2nnc(SCC(=O)N(Cc3ccccc3)C(C)(C)C)o2)cc(OC)c1OC | inactive
Cn1nnnc1Sc1ncnc2scc(-c3cccs3)c12 | 8.91 µM (active)
C/C(=N\NC(=O)c1cc(C2CC2)nc2ccccc12)c1ccc(O)cc1O | inactive
O=C(N/N=C/c1ccccc1O)c1cccc(C(F)(F)F)c1 | inactive
O=C(Nc1nc(-c2ccc(S(=O)(=O)N3CCOCC3)cc2)cs1)c1ccccc1 | inactive
NS(=O)(=O)c1ccc(CCNc2nn3c(-c4cccc(OC(F)(F)F)c4)cnc3s2)cc1 | inactive
CCN1CCS/C1=C\C=C\C1=[N+](CC)CCS1 | 15.8 µM (active)
CC(C)(C)c1ccc(C(=O)N2CCCCCC2=O)cc1 | inactive
CCCCC(=O)NNC(=S)NC(=O)c1ccc(C)cc1 | inactive
c1ccc(Nc2nc(N3CCCCC3)nc(N3CCNCC3)n2)cc1 | inactive
Cc1cc(C)c2c(c1)/C(=C/C(=O)c1ccc(Br)s1)C(=O)N2 | 3.16 µM (active)
COc1ccc2c(c1)CC(N1CCN(C)CC1)c1cc(OC)ccc1S2 (stereo not drawn) | 28.2 µM (active)
CC1CCN(Cc2c(C(=O)N/N=C/c3cc(Cl)ccc3O)nnn2-c2nonc2N)CC1 | inactive
C/C(=N\NC(=O)C(C)n1nc(C)c([N+](=O)[O-])c1C)c1ccccc1O (stereo not drawn) | inactive
CSc1sc(-c2nnc(SCC(=O)Nc3ccc(Cl)cc3)n2C)c2c1C=CCC2 | inactive
Cc1ccc(/C=C2\SC(=S)N(CCCC(=O)NC3CCCC3)C2=O)cc1 | inactive
CCOC(=O)c1c(-n2cccc2)sc2c1CCCC2=O | inactive
CC(C)CC(N)c1csc(NC(=O)Nc2ccccc2C(C)(C)C)n1 (stereo not drawn) | inactive
COc1cccc(S(=O)(=O)NCc2ccc(C(=O)Nc3cccc(Cl)c3)cc2)c1 | 15.8 µM (active)
Cc1ccc(Cc2cnc(N3C(=N)SC(C)C3=O)s2)cc1 (stereo not drawn) | inactive
CCOC(=O)c1cnc(-n2nc(C)cc2C)nc1NNc1cc(C)nc(-c2ccccc2)n1 | 8.91 µM (active)
O=C(N/N=C/c1cc(Br)cc(Br)c1O)c1cccc(N2CCCC2=O)c1 | inactive

Compound | Potency
O=C(N/N=C/c1cc(Cl)ccc1O)c1ccccc1Br | inactive
NC(c1ccccc1)c1csc(NC(=O)Nc2ccccc2Oc2ccccc2)n1 (stereo not drawn) | inactive
COc1ccc(N2C3=C(CC4=C2CC(C)(C)CC4=O)C(=O)CC(C)(C)C3)cc1 | inactive
Cc1cc(OCc2nc(N)nc(N)c2-c2ccc(Cl)c(Cl)c2)ccc1[N+](=O)[O-] | inactive
CCN(CC)CCNc1ccc(CO)c2sc3ccccc3c(=O)c12 | 25.1 µM (active)
CC(C)=C1SC(N2CCN(c3ccc(C)c(Cl)c3)CC2)=NC1=O | inactive
O=C(NC1CCN(Cc2ccccc2)CC1)c1cccc(S(=O)(=O)Nc2ccc(SC(F)F)cc2)c1 | inactive
CCCC1CCC(c2ccc(C(=O)NN)cc2)CC1 (stereo not drawn) | inactive
Cc1ccc(S(=O)(=O)/C(=C/Cl)NC(=O)c2ccccc2)cc1 | 17.8 µM (active)
CC(C)CC(=O)NC(=S)NNC(=O)c1ccc(NC(=O)C2CCCCC2)cc1 | inactive
CCN(Cc1ccccc1)S(=O)(=O)c1ccc(C(=O)Nc2nnc(C3CC3)o2)cc1 | inactive
Oc1[nH]c2ccc(Br)cc2c1N=NC(=S)N1CCOCC1 | 1.12 µM (active)
Cc1ccc2c(CC(=O)NNC(=O)c3ccccc3O)coc2c1 | inactive
N#C/C(=N\Nc1cccc([N+](=O)[O-])c1)C(=O)c1ccc(Br)cc1 | 2.24 µM (active)
Cn1c(SCC(=O)Nc2cc(Cl)cc(Cl)c2)nnc1-c1ccc2nonc2c1 | inactive
Cc1cc(C)c(C(O)c2ncc(-c3cccc4ccccc34)[nH]2)c(C)c1 (stereo not drawn) | inactive
COC(=O)c1ccc(C(=O)Nc2cc(Cl)ccc2Cl)cc1NC(=O)c1ccc(N(C)C)cc1 | inactive
O=C(Nc1ccc(Oc2ccc(NC(=O)Nc3ccc([N+](=O)[O-])cc3)cc2)cc1)Nc1ccc([N+](=O)[O-])cc1 | 10 µM (active)
CC(C)(C)c1ccc(NC(=O)N2CCCN(c3c(Cl)cncc3Cl)CC2)cc1 | inactive
CCCC(=O)Nc1c(C(=O)OCC)[nH]c2ccccc12 | inactive
Cc1ccc(OCCn2cc(/C=N/NC(=O)c3ccncc3)c3ccccc32)cc1 | inactive
Cc1cc(C)cc(OCC(=O)NNC(=S)NC(=O)C2CC2)c1 | inactive
N#C/C(=C\c1cccc([N+](=O)[O-])c1)C(=O)NCc1ccc(Cl)cc1 | 3.55 µM (active)
Cc1cc(Br)ccc1NC(=O)c1cnc(N2CCN(c3ccccn3)CC2)c2ccccc12 | inactive
CC(=O)NC(c1cccc([N+](=O)[O-])c1)c1ccc2cccnc2c1O (stereo not drawn) | 1.58 µM (active)
O=C(CC1NCCc2ccccc21)Nc1ccc(Cl)cc1 (stereo not drawn) | inactive

Compound | Potency
CCN(CC)CCNC1=NCCn2c1cc1cc(OC)ccc12 | inactive
CN(C)c1cc[n+](CC(=O)c2ccc(-c3ccccc3)cc2)cc1 | inactive
COc1cc(/C=C2\COC/C(=C\c3cc(OC)c(OC)c(OC)c3)C2=O)cc(OC)c1OC | 1.58 µM (active)
C=CCN(C(=O)CSc1nc2c(sc3ccccc32)c(=O)n1CCN(CC)CC)c1ccccc1 | 20 µM (active)
Cc1ccc(NC(=O)/C=C/c2ccc([N+](=O)[O-])s2)c(C)c1 | inactive
Cc1cc(N/N=C/c2ccccc2[N+](=O)[O-])nc(-n2nc(C)cc2C)n1 | 12.6 µM (active)
COc1ccc(NS(=O)(=O)c2ccc(C(=O)Nc3c(C)n(C)n(-c4ccccc4)c3=O)cc2)cc1 | inactive
COc1ccc(-c2nc(CN3CCN(c4ncnc5ccccc45)CC3)c(C)o2)c(OC)c1 | inactive
COC(=O)C1=C(C)N(c2ccc(Cl)c(Cl)c2)C(=O)C1 | inactive
Cn1c(=O)c2c(nc(CN3CCN(Cc4ccccc4)CC3)n2Cc2ccc(Cl)cc2)n(C)c1=O | 25.1 µM (active)
Cc1ccc(C)c(OCCCC(=O)Nc2nccs2)c1 | inactive
CCc1cc(-c2nnn(CCC3COCCO3)c2CC)ccc1-c1cn(CCc2c[nH]c3ccccc23)nn1 (stereo not drawn) | inactive
O=C(N/N=C(\c1ccccc1)c1ccccn1)c1ccccc1Cl | 7.94 µM (active)
Cc1ccc(Cl)cc1-c1ccc(C=Nc2ccc(N3CCOCC3)cc2)o1 | inactive
CCOC(=O)[C@H]1[C@H]2COc3ccc(OC)cc3[C@@H]2N2C(=O)c3cc(OC)c(OC)cc3NC(=O)[C@@]12C | inactive
Cc1ccnc(NC(=O)C2CCN(S(=O)(=O)c3c(C)c(C)cc(C)c3C)CC2)c1 | 15.8 µM (active)
CC(C)C(=O)NC(c1cccc([N+](=O)[O-])c1)c1ccc2cccnc2c1O (stereo not drawn) | 3.16 µM (active)
COc1ccccc1NS(=O)(=O)c1cccc(C(=O)N/N=C/c2ccc([N+](=O)[O-])o2)c1 | 10 µM (active)
Cc1ccc(NC(=O)CN2C(=O)c3ccccc3S2(=O)=O)cc1C | inactive
COc1cccc(-c2cc3nc(-c4ccccc4)cc(N4CCN(C(=O)c5ccoc5)CC4)n3n2)c1 | inactive
COc1cccc2c1C(=O)c1c(O)c3c(c(O)c1C2=O)C[C@](O)(C(C)=O)C[C@H]3O[C@@H]1C[C@@H](N)[C@@H](O)[C@@H](C)O1 | 0.891 µM (active)
CS(=O)(=O)Nc1ccccc1C(=O)Nc1cc(Cl)cc(Cl)c1 | inactive
COc1ccc(C(=O)NC(=C(Cl)Cl)S(=O)(=O)c2ccc(C)cc2)cc1 | inactive
Cc1ccc(NC(=O)CCC(=O)c2cc(C)sc2C)nc1 | inactive
CCCOc1ccc(C(=O)NC(=S)NNC(=O)c2c(-c3ccccc3)noc2C)cc1 | inactive
O=C(/C=C/c1ccccc1)NC(=S)NNC(=O)c1cnccn1 | 10 µM (active)

Compound | Potency
CC(C)COCc1ccc(O)c2ncccc12 | inactive
NC(=O)c1cc([N+](=O)[O-])ccc1NCc1ccc(N)cc1 | 22.4 µM (active)
COc1ccc(-c2csc(NC(=O)C3CCN(c4ncnc5sc(C)c(C)c45)CC3)n2)cc1OC | 8.91 µM (active)
O=C(c1ccc(Cl)s1)N1CCN(c2nc3ccccc3s2)CC1 | inactive
Cc1cc(C)n(CC(O)Cn2c3ccc(Cl)cc3c3cc(Cl)ccc32)c(=O)n1 (stereo not drawn) | inactive
CN(c1ccccc1)S(=O)(=O)c1ccc(C(=O)Nc2nnc(-c3ccc(F)cc3)o2)cc1 | 14.1 µM (active)
Cc1cc(C)c(C)c(OC(=O)c2sc(Cl)nc2C)c1 | 20 µM (active)
Cc1cc(C2=NNC(=NC3CC3)SC2)c(C)n1-c1ccccc1F | inactive
Cc1ccc(NC(=O)C2CCN(S(=O)(=O)c3ccc(N4CCCC4=O)cc3)CC2)cc1Cl | inactive
CCC1=C(OC(=O)N(CC)CC)N2C(=O)OC(=NCCc3c[nH]c4ccccc34)[C@]2(Cc2ccccc2)[C@H]2C1=CC[C@H]1C(=O)N(c3ccccc3)C(=O)[C@H]12 | inactive
O=C(CC1Sc2ccccc2NC1=O)NNc1cccc(Cl)c1Cl (stereo not drawn) | inactive
Cc1nc(N=C(N)N)nc2c(C)cccc12 | 8.91 µM (active)
COc1cc2cc(C(=O)NC(C)c3cccc4ccccc34)c(N)nc2cc1OC (stereo not drawn) | inactive
COc1cccc(CN2CCC2(C)C(=O)Nc2cccc3cccnc23)c1OC (stereo not drawn) | inactive
CN(CC(=O)Nc1ccc(Cl)c(C(F)(F)F)c1)C(=O)c1cccnc1Sc1ccccc1 | inactive
COC(=O)c1cc(Cl)ccc1NCC(N)c1ccccc1 (stereo not drawn) | inactive
O=C(CNC(=O)c1cccc(F)c1)N/N=C/c1cc(Br)ccc1OC(=O)/C=C/c1ccco1 | inactive
Cc1nc2cc(NC(=O)CSc3nc4c(C)cccc4cc3C#N)ccc2s1 | inactive
O=C1C=C(Nc2ccccc2O)c2ccccc2C1=O | 20 µM (active)
CSc1sc(C(=O)NN)c2c1C1(CCC2)SCCS1 | inactive
CN(C)c1nc(N/N=C/c2c[nH]c3ccccc23)nc(N2CCOCC2)n1 | inactive
OC1(c2ccc(Cl)cc2)CCN(Cc2c[nH]c3ccccc23)CC1 | inactive
NC(=O)c1cccc(-c2ccnc3c2CC(C(=O)Nc2cccc(C(F)(F)F)c2)O3)c1 (stereo not drawn) | inactive
O=C(Oc1c(CN2CCOCC2)cc(Cl)c2cccnc12)c1ccccc1 | inactive
Cc1ccc(/C=C2\SC(=S)N(CCCC(=O)Nc3ccc(O)cc3)C2=O)cc1 | inactive
